Assay outcomes: PubChem, several laboratories
HSF1 inh = HSF1 inhibition; activity change, negative = inhibition, % at 7.5 µM (by protocol); 300,000 compounds, 0.77% hits; AID 2098; NIH3T3-HGL HSE-luciferase, MG132-induced, luminescence 8 h; stronger effect = lower value;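 active = more than half of replicate wells show activity change below -50%, luminescence cut by over half; inconclusive = some wells, but at most half, below -50%; inactive = no replicate well below -50%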;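 note: luciferase reports HSF-1 transcriptional activity via heat shock element; 0% = median of DMSO wells and -100% = zero luminescence signal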
NR0B1 inh = inhibits human nuclear receptor DAX1. P51843. HEK293 Gal4-DAX1 luciferase reporter, luminescence. inhibition, % at 6.75 µM. 340,000 compounds, 0.99% hits. AID 504766;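 active = inhibition above the mean over all tested compounds plus 3 SD, cut at about 4.2% in these data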;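 note: 0% = DAX1-transfected cells with DMSO and 100% = empty-vector control cells with DMSO; inhibition shows as a rise in luminescence from relieved DAX1 repression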
HSF-1 act = increases HSF-1 driven luciferase reporter signal. NIH3T3-HGL HSF-1 luciferase reporter, MG132, 8 h; 100% = twice DMSO control signal. activation, % at 9 µM. 300,000 compounds, 1.7% hits. AID 504408;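 active = mean replicate activation of at least 50% with a set share of replicates each reaching 50%; inconclusive = only one of those two conditions met; inactive = mean below 50% and too few replicates reaching it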;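 note: 0% = median of the neutral control wells and 100% = twice that signal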
GAA850 FXN act = frataxin GAA850 promoter activation; HEK293 lucGAA850 FXN promoter luciferase reporter, 24 h; percent of 10 µM SAHA response; activation, % at 6 µM; 360,000 compounds, 0.56% hits; AID 540364;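 active = activation above the average of all compounds screened plus 3 SD, cutoff fixed separately per campaign, cut at about 7.5% in these data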;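 note: 0% = DMSO wells and 100% = 10 µM SAHA wells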
AHR act = activators of human aryl hydrocarbon receptor. AHR-responsive luciferase reporter cells, luminescence. 320,000 compounds, 2.5% hits. AID 2796. activation, % at 5 µM. P35869; in the data active = activation above about 47%;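 note: 0% = vehicle wells and 100% = reference agonist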
Target sequence (P35869 whole entry, looked up): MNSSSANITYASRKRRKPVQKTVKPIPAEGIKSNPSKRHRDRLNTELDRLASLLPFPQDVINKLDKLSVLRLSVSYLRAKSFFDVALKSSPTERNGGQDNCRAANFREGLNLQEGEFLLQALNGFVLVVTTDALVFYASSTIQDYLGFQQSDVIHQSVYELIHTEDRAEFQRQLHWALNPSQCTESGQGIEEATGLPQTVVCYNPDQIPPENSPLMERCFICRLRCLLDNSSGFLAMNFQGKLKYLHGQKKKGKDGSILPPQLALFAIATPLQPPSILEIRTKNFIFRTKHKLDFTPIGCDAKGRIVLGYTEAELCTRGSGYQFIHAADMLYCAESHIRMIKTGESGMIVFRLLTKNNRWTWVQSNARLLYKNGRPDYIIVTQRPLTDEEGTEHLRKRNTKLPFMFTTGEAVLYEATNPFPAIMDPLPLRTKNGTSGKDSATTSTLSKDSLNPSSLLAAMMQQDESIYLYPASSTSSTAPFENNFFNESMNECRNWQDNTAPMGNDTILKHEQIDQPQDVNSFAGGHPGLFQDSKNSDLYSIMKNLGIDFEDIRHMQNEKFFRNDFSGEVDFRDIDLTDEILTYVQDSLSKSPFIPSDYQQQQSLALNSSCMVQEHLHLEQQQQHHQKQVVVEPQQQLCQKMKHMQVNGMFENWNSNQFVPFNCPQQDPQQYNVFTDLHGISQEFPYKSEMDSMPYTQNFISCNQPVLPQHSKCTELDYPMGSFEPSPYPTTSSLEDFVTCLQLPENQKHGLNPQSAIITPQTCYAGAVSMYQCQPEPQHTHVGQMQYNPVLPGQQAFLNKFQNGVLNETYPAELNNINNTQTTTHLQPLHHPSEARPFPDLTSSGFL
GAA30 FXN cntr = GAA30 FXN promoter activation counter-screen | activation, % at 6 µM | HEK293 lucGAA30 FXN promoter luciferase, 24 h; DMSO = 0%, 5 µM ipriflavone = 100% | 1,900 compounds, 66% hits | AID 588350 | shares compounds with GAA850 FXN act;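 active = mean activation above the mean of solvent-only control wells plus 3 SD, cut at about 22% in these data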;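 note: counterscreen of GAA850 promoter hits where activity marks nonselective or luminescence artifacts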
FXN GAA850 conf = confirmation of GAA850 frataxin (FXN) promoter activators; shares compounds with GAA850 FXN act; HEK293 lucGAA850 FXN promoter luciferase reporter, 24 h; 100% = activation by SAHA; activation, % at 6 µM; 1,900 compounds, 86% hits;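 active = mean activation above a set limit taken from the primary screen, cut at about 8% in these data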;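 note: 0% = DMSO wells and 100% = 10 µM SAHA wells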
* = called active by the depositor; ? = inconclusive; / = no result shown. Rows were chosen to be rich in hits. Some 5.4% of all compounds tested hit in one or more screens of this group.

SMILES | HSF1 inh | NR0B1 inh | HSF-1 act | GAA850 FXN act | AHR act | GAA30 FXN cntr | FXN GAA850 conf
COc1ccc(C(=O)Cn2cnc3ccccc3c2=O)c(OC)c1 | 0.3 | 1.3 | 19.8 | 7.7* | / | 56.7* | 24.3*
O=c1[nH]nc(CNc2ccc(OC(F)(F)F)cc2)c2ccccc12 | 9.4 | -0.5 | 29.4 | 9.0* | 3.0 | 40.4* | 20.3*
Cc1ccc(NN2C(=O)C=C(c3ccccc3)C2=O)cc1 | 148.0 | / | 207.2* | 10.0* | / | 32.2* | 28.3*
COc1ccc2cc(-c3csc(-c4cccnc4)n3)ccc2c1 | -2.4 | 4.0 | -7.6 | 8.1* | 2.2 | 92.1* | 37.3*
Cn1cc(C(=O)N/N=C/C=C/c2ccccc2)ccc1=O | -8.4 | -1.3 | 1.7 | 1.9 | 9.0 | / | /
CN(/N=C/c1cccnc1)c1cnc2ccccc2n1 | 18.3 | 2.5 | 47.6 | 9.3* | 32.0 | 131.7* | 34.3*
NC(=O)C1CCN(C(=O)c2ccc3ccccc3c2)CC1 | 1.6 | 0.5 | -5.9 | -0.3 | 0.3 | / | /
COc1ccccc1-c1ccc2c(c1)C(C)(Cc1ccc(Cl)c(Cl)c1)C(=O)N2 (stereo unspecified) | / | / | / | 16.9* | / | 29.1* | 11.4*
C[C@]12c3[nH]c4ccc(Cl)cc4c3CCN1C(=O)[C@@H](CC(=O)NCCC1=CCCCC1)C[C@@H]2C(=O)N1CCOCC1 | / | 0.1 | / | -2.9 | / | / | /
C=CCn1cccc(C(=O)Nc2ccc(C)c(C)c2)c1=O | 25.5 | 1.6 | 44.9 | 4.2 | 22.4 | / | /
O=C1NC(=O)C2(CCCC2C(=O)O)N1 (stereo unspecified) | / | -0.5 | / | -1.2 | / | / | /
COc1nc(N(C#N)CC(N)=O)nc(N2CCCC2)n1 | -10.6 | 0.3 | -1.2 | 11.9* | 9.0 | 16.5 | 18.0*
Cc1ccc(Nc2nc(CSc3nnc(-c4ccccc4)n3C)cs2)cc1 | 15.2 | 1.2 | 43.0 | 7.6* | 26.0 | 120.2* | 41.1*
COc1ccc(-c2csc(-c3cccnc3)n2)cc1C | -8.2 | 3.4 | -0.8 | 9.5* | 8.4 | 88.2* | 32.4*
Clc1ccc(-c2csc(Nc3ccccc3)[n+]2Cc2ccco2)c(Cl)c1 | 112.7 | 3.1 | 92.2* | 7.9* | / | 82.6* | 36.5*
COc1ccc(Cn2nnnc2CN(Cc2cc3cccc(C)c3[nH]c2=O)C2CCCC2)cc1 | 12.1 | -0.3 | 2.8 | 7.8* | 26.6 | 17.9 | 6.1
Cc1ccc(COc2ccccc2C(=S)N2CCCC2)cc1 | 17.5 | -0.2 | 8.9 | 8.1* | 4.8 | 51.0* | 23.2*
COc1ccc(C2=NN(C(=O)COC(=O)c3ccc(S(C)(=O)=O)c([N+](=O)[O-])c3)C(c3ccco3)C2)cc1 (stereo unspecified) | / | 1.0 | / | 12.8* | 1.1 | -29.6 | 18.8*
OCC1OC(n2cnc3c(NC4CCCC4)ncnc32)C(O)C1O (stereo unspecified) | -6.4 | 1.8 | -20.7 | 12.0* | 0.5 | 38.8* | 20.2*
COc1ccc(NC(=O)C2CCCN2S(=O)(=O)c2ccc3c(c2)CCC(=O)N3)cc1Cl (stereo unspecified) | / | 1.0 | / | 9.1* | 0.1 | 6.3 | 11.8*
Cc1ccnc(Nc2nc(-c3ccc(O)c(O)c3)cs2)c1 | 2.1 | -1.4 | 33.1 | 17.5* | 55.3* | 90.8* | 41.7*
O=C(N/N=C/C(Br)=C/c1ccccc1)c1cnccn1 | 166.2 | 2.9 | 258.8* | 8.9* | 2.4 | 107.3* | 39.4*
CC(C)C(NC(=O)c1ccc(C(C)(C)C)cc1)C(=O)Nc1cccc(S(N)(=O)=O)c1 (stereo unspecified) | -6.6 | -0.9 | 12.8 | -1.1 | 1.2 | / | /
N=c1c2c(ncn1Cc1ccco1)Oc1ccc3ccccc3c1C2c1ccccc1 (stereo unspecified) | -12.8 | -2.0 | -17.9 | -3.4 | 8.4 | / | /
CCN(CC)C(=O)C1=C(C)N(Cc2ccccc2)C(=O)C(CC(=O)NC2CCCC2)C1 (stereo unspecified) | / | -0.9 | / | -0.3 | / | / | /
SMILES | HSF1 inh | NR0B1 inh | HSF-1 act | GAA850 FXN act | AHR act | GAA30 FXN cntr | FXN GAA850 conf
NC(=O)C1=C(N=C2CCCCC2)CCCC1 | / | -0.7 | / | 1.1 | / | / | /
C#CCNC(=O)C1=C[C@H](C(C)(C)C)C[C@H](OCCCCO)O1 | -0.8 | -0.2 | -10.5 | 3.1 | 2.9 | / | /
COCCNc1nc(SC)nc2sc3c(c12)CCN(C)C3 | -5.7 | 2.6 | -4.3 | 0.9 | 4.6 | / | /
Fc1cc(F)cc(Nc2nc(Cl)nc(NC3CCCC3)n2)c1 | / | -0.5 | / | 0.5 | 1.9 | / | /
CCOC(=O)c1sc(Nc2nc3ccc(OC)cc3s2)cc1C | -6.3 | -1.1 | -0.7 | 5.5 | 37.6 | / | /
Cc1noc(C)c1NC(=O)N(C)C[C@H]1Oc2ccc(NS(=O)(=O)c3ccc(F)cc3)cc2C(=O)N([C@H](C)CO)C[C@@H]1C | / | 0.8 | / | -1.1 | -1.4 | / | /
Cc1nnc(NC(=O)c2csc3c2CCC(C)C3)s1 (stereo unspecified) | 8.9 | 2.0 | 20.0 | 2.0 | 14.5 | / | /
C/C(=N\O)c1sc(-c2ccccc2)nc1C | 40.5 | 2.3 | 71.5* | 8.1* | / | 122.8* | 34.4*
CC1(C)C2CCC(C2)C1(C)N=C1OC(CCl)CS1 (stereo unspecified) | 0.3 | -2.1 | 11.2 | -0.6 | -0.7 | / | /
Cc1csc(=O)n1CC(=O)OCC(=O)Nc1ccc(F)c(F)c1 | 0.9 | -0.1 | 8.8 | 0.2 | 2.9 | / | /
O=C(c1cc2ccccc2oc1=O)N1CCOCC1 | 26.0 | 2.9 | 42.2 | 7.7* | -0.5 | 101.5* | 33.9*
COc1cc(C2C(C#N)=C(N)OC3=C2C(=O)CC(C)(C)C3)cc2c1OCO2 (stereo unspecified) | 1.3 | -0.9 | -0.4 | 3.2 | -3.0 | / | /
COCCNC(=O)c1cc(C(=O)CC(C)C)c[nH]1 | 2.0 | 1.9 | 8.7 | 1.9 | 27.6 | / | /
CCOc1ccc2nc(SCC#N)c(C#N)cc2c1 | 25.2 | -0.4 | 19.9 | 8.2* | -19.1 | 107.6* | 31.7*
Cc1ccc(S(=O)(=O)N2[C@@H](c3ccccc3F)C(C(=O)O)=CC[C@H]2c2ccc3c(c2)OCO3)cc1 | / | 0.2 | / | -0.6 | -4.2 | / | /
CCOC(=O)CC(=O)CSc1nnc2sc3ccccc3n12 | / | 2.2 | / | 1.5 | 25.8 | / | /
O=C(CSc1nn(-c2ccccc2)c(=S)s1)Nc1ncccn1 | / | 1.9 | / | 1.3 | 6.9 | / | /
CS(=O)(=O)c1ccc(C(=O)OCC(=O)N2CCOCC2)cc1[N+](=O)[O-] | / | / | / | 9.7* | / | 82.8* | 38.6*
CCCCN(C)S(=O)(=O)c1cc2c(cc1Br)CCN2C(=O)C1CC1 | / | -2.4 | / | -3.5 | / | / | /
CS/C(N)=N/N=C/c1cc(C)ccc1O | 86.2 | 4.3* | 139.9* | 8.6* | 3.5 | 122.2* | 37.9*
CCn1c(C)cc(/C=C2/NC(=O)N(CC(=O)Nc3cccc(C)c3)C2=O)c1C | -1.0 | 0.0 | -0.7 | 0.1 | 10.9 | / | /
